From PubChem BioAssay (NCI) come the findings set out here.

The structures appear in SMILES notation. This is part of a sample that, as a whole, favours compounds with a hit. Of some 83,000 tested, about 20% had one in any assay.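 Negative percent growth values reflect cell death: -40 means 40% of the cells present at the start died, and -100 means all died.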 Unmarked numbers belong to inactive results. Active and inactive are the calls of the source. How the source made its calls: active means growth percent below 10; inactive means the rest.

Test systems include HCT-15 colon; HT29 colon; SNB-75 CNS; SNB-19 CNS; U251 CNS; PC-3 prostate; SK-MEL-5 melanoma; UACC-62 melanoma; LOX IMVI melanoma; SK-MEL-28 melanoma; SK-MEL-2 melanoma; EKVX NSCLC; SN12C renal; UO-31 renal; TK-10 renal; ACHN renal; CAKI-1 renal; A498 renal; CCRF-CEM leukemia; MOLT-4 leukemia.
Assay in all cases: NCI-60 one-dose screen, 48 h (100 = growth as untreated, 0 = no growth, -100 = all killed)
What all share (settings): 10 µM unless noted

Take `CCOC(=O)c1ccc2c(c1)c1c(C)c3ccncc3c(C)c1n2C`: the growth with HCT-15 colon was 0.188% (active); in the assay with HT29 colon, 3.66% (active); in the assay on SNB-75 CNS it was 2.3% (active); in the assay with SNB-19 CNS, 8.59% (active); in the assay on U251 CNS it was 0.292% (active); with PC-3 prostate it was 10.8%. Further, the growth in the assay with SK-MEL-5 melanoma is -59.7% (active); in the assay on UACC-62 melanoma, -64.4% (active); with LOX IMVI melanoma, -19.1% (active); with SK-MEL-28 melanoma, -28.3% (active); in the assay with SK-MEL-2 melanoma, -38.2% (active); in the assay on EKVX NSCLC, 10.3%. In addition, the growth in the assay on SN12C renal is 4.36% (active); with UO-31 renal, -13.4% (active); in the assay with TK-10 renal it was 2.52% (active); in the assay with ACHN renal it was -22.5% (active); in the assay with CAKI-1 renal, -10.4% (active); in the assay with A498 renal it was -45.6% (active). Further, the growth is 12.6% in the assay on CCRF-CEM leukemia and 8.03% (active) with MOLT-4 leukemia.

`CC1=NN(c2ccc(Cl)cc2)CC1(C)N=O` (stereo not given): the growth is 27.4% in the assay with HCT-15 colon; 28.3% in the assay on HT29 colon; 75.7% in the assay with SNB-75 CNS; 97.9% with SNB-19 CNS; 91.5% with U251 CNS; 91.9% in the assay with PC-3 prostate. Besides, the growth was 95.4% with SK-MEL-5 melanoma; 88.2% with UACC-62 melanoma; 28.1% with LOX IMVI melanoma; 90.4% in the assay with SK-MEL-28 melanoma; 105% in the assay on SK-MEL-2 melanoma; 70.1% in the assay with EKVX NSCLC. Also, the growth is 88.4% with SN12C renal; 32.8% with UO-31 renal; 105% with TK-10 renal; 15.2% in the assay on ACHN renal; 60.4% with CAKI-1 renal; 101% in the assay with A498 renal. The growth in the assay on CCRF-CEM leukemia is 34%; in the assay with MOLT-4 leukemia it was 44.6%.

For the compound `O=C(Nc1ccccc1)c1sc(-c2ccccc2)cc1O`, the growth is 97.4% in the assay on HCT-15 colon; 107% with HT29 colon; 82.6% in the assay on SNB-75 CNS; 101% with SNB-19 CNS; 98.5% with U251 CNS; 95.2% with PC-3 prostate. Besides, the growth in the assay on SK-MEL-5 melanoma is 83.7%; in the assay with UACC-62 melanoma, 67%; in the assay with LOX IMVI melanoma it was 109%; in the assay on SK-MEL-28 melanoma, 84.4%; in the assay on SK-MEL-2 melanoma it was 105%; in the assay on EKVX NSCLC, 86.7%. For the same compound, the growth was 105% in the assay on SN12C renal; 86.5% in the assay on UO-31 renal; 118% with TK-10 renal; 93.1% with ACHN renal; 90.6% in the assay with CAKI-1 renal; 94.6% in the assay on A498 renal. Also, the growth with CCRF-CEM leukemia is 96.7%; in the assay with MOLT-4 leukemia, 95.2%.

Consider `COc1cc(C(=O)c2c(-c3ccccc3)oc3c(OC)cccc23)cc(OC)c1O`, for which the growth in the assay with HCT-15 colon was 13.5%; in the assay on HT29 colon, 6.79% (active); in the assay with SNB-75 CNS, 22.2%; in the assay on SNB-19 CNS it was 25.8%; in the assay on U251 CNS, 18.8%; in the assay with PC-3 prostate, 23.5%. For the same compound, the growth in the assay with SK-MEL-5 melanoma was 19.7%; in the assay with UACC-62 melanoma, 39.3%; in the assay with LOX IMVI melanoma it was 16.1%; in the assay with SK-MEL-28 melanoma, 62.7%; in the assay on SK-MEL-2 melanoma, 62%; in the assay with EKVX NSCLC, 44.9%. Further, the growth in the assay on SN12C renal is 27.1%; with UO-31 renal, 46.2%; with TK-10 renal it was 64.6%; in the assay with ACHN renal, 28.1%; in the assay on CAKI-1 renal, 33.1%; in the assay on A498 renal, -26.1% (active). Also, the growth is 13.8% in the assay on CCRF-CEM leukemia and 18.7% in the assay with MOLT-4 leukemia.

Regarding `CC(=O)c1cc(-c2ccccc2N)n(-c2ccc3c(c2)OCO3)c1C`, the growth in the assay with HCT-15 colon was 13.4%; in the assay with HT29 colon it was 6.88% (active); in the assay with SNB-75 CNS, 22.8%; in the assay with SNB-19 CNS it was 18.6%; in the assay on U251 CNS, 14.7%; with PC-3 prostate, 30.1%. In addition, the growth in the assay with SK-MEL-5 melanoma is 2.46% (active); with UACC-62 melanoma, 25.3%; in the assay with LOX IMVI melanoma it was 35.1%; in the assay with SK-MEL-28 melanoma, 52.4%; in the assay with SK-MEL-2 melanoma, 51.6%; in the assay with EKVX NSCLC, 50.9%. For the same compound, the growth in the assay on SN12C renal was 29.1%; in the assay with UO-31 renal, 40.2%; with TK-10 renal it was 45.6%; with ACHN renal, 21.2%; in the assay on CAKI-1 renal, 41.7%; in the assay with A498 renal, -12% (active). Moreover, the growth with CCRF-CEM leukemia is 11.8%; with MOLT-4 leukemia, 16.1%.

For `COc1cc(-c2nc3ccc(C)cc3[nH]2)ccc1OCC(=O)N=Nc1c(O)[nH]c2ccc(Cl)cc12`, the growth in the assay with HCT-15 colon was 58.8%; with HT29 colon it was -27.6% (active); in the assay with SNB-75 CNS, -42.1% (active); with SNB-19 CNS, 3.43% (active); in the assay with U251 CNS, -41.6% (active); in the assay with PC-3 prostate, 11.1%. Moreover, the growth in the assay with SK-MEL-5 melanoma is 56%; in the assay with UACC-62 melanoma, 19.9%; with LOX IMVI melanoma it was -96.8% (active); with SK-MEL-28 melanoma it was 3.39% (active); with SK-MEL-2 melanoma it was 13%; with EKVX NSCLC it was 50.7%. Besides, the growth is -56.4% (active) in the assay with SN12C renal; 86.3% in the assay with UO-31 renal; 23.4% with TK-10 renal; 31.4% in the assay on ACHN renal; -61.8% (active) in the assay on CAKI-1 renal; 82.2% with A498 renal. Also, the growth is -39.1% (active) with CCRF-CEM leukemia and -17.9% (active) in the assay on MOLT-4 leukemia.

As to `COc1cc(/C=C\c2cc(/C=C\c3ccc(O)c(OC)c3)n(C(=O)CNc3ccc(Cl)cc3)n2)ccc1O`, the growth in the assay on HCT-15 colon was 11.3%; with HT29 colon, 15.8%; in the assay on SNB-75 CNS, 25.5%; with SNB-19 CNS, 45.6%; in the assay with U251 CNS, 16.1%; with PC-3 prostate, 33.9%. The growth in the assay with SK-MEL-5 melanoma is 15.9%; in the assay on UACC-62 melanoma it was 10.9%; in the assay on LOX IMVI melanoma, 11.2%; with SK-MEL-28 melanoma it was 49.5%; in the assay with SK-MEL-2 melanoma, 9.05% (active); in the assay with EKVX NSCLC it was 42.2%. The growth with SN12C renal is 22.5%; in the assay with UO-31 renal, 15.9%; in the assay on TK-10 renal, 47.2%; with ACHN renal it was 23.6%; in the assay on CAKI-1 renal it was 29.3%; in the assay on A498 renal, 44.5%. In addition, the growth with CCRF-CEM leukemia is 10%; with MOLT-4 leukemia it was 8.25% (active).

For `CCCCCCCCNc1cc2c3c(c1)CCCN3CCC2`, the growth in the assay on HCT-15 colon was 17.9%; with HT29 colon, -9.19% (active); in the assay with SNB-75 CNS, 35.9%; in the assay with SNB-19 CNS, 17.5%; in the assay on U251 CNS, 15.5%; in the assay on PC-3 prostate, -0.993% (active). Besides, the growth in the assay on SK-MEL-5 melanoma was -71.8% (active); in the assay on UACC-62 melanoma, 27.8%; with LOX IMVI melanoma, 2.21% (active); in the assay on SK-MEL-28 melanoma, 48.9%; in the assay on SK-MEL-2 melanoma, -46.6% (active); in the assay with EKVX NSCLC, 10%. Besides, the growth with SN12C renal was 9.8% (active); with UO-31 renal it was 61%; with TK-10 renal, 41.7%; in the assay on ACHN renal, 30.9%; with CAKI-1 renal, 38.6%; in the assay on A498 renal, 80.2%. Besides, the figures for the growth with CCRF-CEM leukemia and in the assay with MOLT-4 leukemia were 42.8% and 27.5%, respectively.
